Experimental data published in PubChem BioAssay (NCI).
Compounds without any hit were thinned out: in the full panel of roughly 83,000, 20% have a hit.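 Interpretation: 100, growth as untreated; towards 0, rising growth inhibition; 0, no net growth; 0 to -100, cell death. Compounds scoring below 10 were considered active.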 Activity calls are given as the source filed them.

Experiments:
Assay in all cases: NCI-60 one-dose screen, 48 h (100 = growth as untreated, 0 = no growth, -100 = all killed)
Conditions in all cases: 10 µM unless noted
NCI-H23 lung = tested on: NCI-H23 lung
NCI-H226 lung = tested on: NCI-H226 lung
NCI-H322M lung = tested on: NCI-H322M lung
HOP-62 NSCLC = tested on: HOP-62 NSCLC
NCI-H460 lung = tested on: NCI-H460 lung
HOP-92 NSCLC = tested on: HOP-92 NSCLC
NCI-H522 lung = tested on: NCI-H522 lung
A549/ATCC NSCLC = tested on: A549/ATCC NSCLC
786-0 renal = tested on: 786-0 renal
COLO 205 colon = tested on: COLO 205 colon

Measured: growth

CC1Cc2c(Cl)ncnc2N(C)c2ccc(F)cc21 (stereo unspecified)
inactive: NCI-H23 lung 103% | NCI-H226 lung 94.5% | NCI-H322M lung 99.5% | HOP-62 NSCLC 93.2% | NCI-H460 lung 108% | HOP-92 NSCLC 65.8% | NCI-H522 lung 89.3% | A549/ATCC NSCLC 70% | 786-0 renal 79%

CN(CCn1sc(=O)n(Cc2ccccc2)c1=O)Cc1ccc2c(Cl)cc(Cl)c(O)c2n1
inactive: NCI-H23 lung 50.1% | NCI-H226 lung 61.9% | NCI-H322M lung 41% | HOP-62 NSCLC 25.2% | NCI-H460 lung 19.8% | HOP-92 NSCLC 36% | NCI-H522 lung 80.9% | A549/ATCC NSCLC 32.6% | 786-0 renal 37.6%

Cc1ccc2c(n1)C(=O)c1[nH]c3ccccc3c1C2=O
active: NCI-H23 lung -33.8% | NCI-H460 lung -50.6% | A549/ATCC NSCLC -14.4%
inactive: NCI-H226 lung 55.7% | NCI-H322M lung 31.8% | HOP-62 NSCLC 39.5% | HOP-92 NSCLC 78% | NCI-H522 lung 59.7% | 786-0 renal 78.1%

O=Nc1c(-c2c(O)[nH]c3ncccc23)[nH]c2ccccc12
inactive: NCI-H23 lung 69.7% | NCI-H226 lung 78.6% | NCI-H322M lung 30.7% | HOP-62 NSCLC 45.9% | NCI-H460 lung 52.2% | HOP-92 NSCLC 54% | NCI-H522 lung 47.6% | A549/ATCC NSCLC 46.6% | 786-0 renal 43.3%

COc1ccc(-c2csc(NC(=O)CSc3nc(-c4ccccc4)cc(=O)[nH]3)n2)cc1
inactive: NCI-H23 lung 51% | NCI-H226 lung 78.7% | NCI-H322M lung 90.1% | HOP-62 NSCLC 50.7% | NCI-H460 lung 78.7% | HOP-92 NSCLC 90.2% | NCI-H522 lung 58% | A549/ATCC NSCLC 64.6% | 786-0 renal 67.4%

Cc1nc2sc(C(=O)Nc3ccccc3)c(N)c2cc1C(=O)c1ccccc1
active: NCI-H460 lung 6.08% | COLO 205 colon -25%
inactive: NCI-H23 lung 64.4% | NCI-H226 lung 31.3% | NCI-H322M lung 39.4% | HOP-62 NSCLC 34.5% | HOP-92 NSCLC 59.8% | NCI-H522 lung 50.2% | A549/ATCC NSCLC 23.7% | 786-0 renal 44.4%

Cc1cccnc1NC(=S)Nc1ncccc1C
inactive: NCI-H23 lung 99.2% | NCI-H226 lung 100% | NCI-H322M lung 107% | HOP-62 NSCLC 109% | NCI-H460 lung 107% | HOP-92 NSCLC 109% | NCI-H522 lung 88.9% | A549/ATCC NSCLC 110% | 786-0 renal 90.1%

CN(Cc1ccc(C(F)(F)F)cc1)CC(O)C(=O)Nc1ccc(Cl)cc1 (stereo unspecified)
active: NCI-H23 lung -50.9% | HOP-62 NSCLC -37.8% | HOP-92 NSCLC -0.362% | NCI-H522 lung -51.4% | 786-0 renal -48.4%
inactive: NCI-H226 lung 51.8% | NCI-H322M lung 42.4% | NCI-H460 lung 18.3% | A549/ATCC NSCLC 19.6%

Cc1cc2c(O)c(-c3cc(Cl)ccc3Cl)c3sc(=O)oc3c2cc1C
active: HOP-92 NSCLC -15.5%
inactive: NCI-H23 lung 44.2% | NCI-H226 lung 58% | NCI-H322M lung 89.8% | HOP-62 NSCLC 87.8% | NCI-H460 lung 34.4% | NCI-H522 lung 26.4% | A549/ATCC NSCLC 60.2% | 786-0 renal 83.8%

CCn1c(SCC(=O)c2ccc(Br)cc2)nnc1-c1ccncc1
inactive: NCI-H23 lung 105% | NCI-H226 lung 99% | NCI-H322M lung 110% | HOP-62 NSCLC 109% | NCI-H460 lung 108% | HOP-92 NSCLC 114% | NCI-H522 lung 96% | A549/ATCC NSCLC 106% | 786-0 renal 114% | COLO 205 colon 114%

N#Cc1nc(-c2ccccc2)oc1S(=O)(=O)N1CCOCC1
active: NCI-H522 lung -55.5%
inactive: NCI-H23 lung 89.9% | NCI-H226 lung 102% | NCI-H322M lung 100% | HOP-62 NSCLC 97.9% | NCI-H460 lung 109% | HOP-92 NSCLC 108% | A549/ATCC NSCLC 94.5% | 786-0 renal 88%

CCCCCCCCn1ccc2cc(NC(=O)CN3CCN(c4nc(C)cc(Cl)n4)CC3)ccc21
inactive: NCI-H23 lung 91.5% | NCI-H226 lung 88.9% | NCI-H322M lung 87.8% | HOP-62 NSCLC 99.3% | NCI-H460 lung 100% | HOP-92 NSCLC 79.3% | NCI-H522 lung 81.5% | A549/ATCC NSCLC 96.3% | 786-0 renal 97.7% | COLO 205 colon 100%

O=C1/C(=C/c2ccc(-c3ccc(Br)cc3)o2)SC(=S)N1CCc1ccc(O)cc1
active: 786-0 renal 5.73% | COLO 205 colon -27.8%
inactive: NCI-H23 lung 75.8% | NCI-H226 lung 90.2% | NCI-H322M lung 84.5% | HOP-62 NSCLC 90.6% | NCI-H460 lung 60.3% | HOP-92 NSCLC 60% | NCI-H522 lung 13.7% | A549/ATCC NSCLC 67.5%

Cc1ccc(CNc2ccc(Cl)cc2NCc2ccc(C)c(O)c2)cc1O
active: NCI-H23 lung 3.7% | NCI-H460 lung 2.22% | HOP-92 NSCLC -11%
inactive: NCI-H226 lung 85.7% | NCI-H322M lung 17.6% | HOP-62 NSCLC 40.5% | NCI-H522 lung 12.5% | A549/ATCC NSCLC 21% | 786-0 renal 23% | COLO 205 colon 90.2%

COC(=O)c1n[nH]c2ccc3nc(-c4cn[nH]c4C(F)(F)F)c4c(c3c12)CCCC4
inactive: NCI-H23 lung 56% | NCI-H226 lung 51.6% | NCI-H322M lung 45.1% | HOP-62 NSCLC 46.9% | NCI-H460 lung 29.3% | HOP-92 NSCLC 30.9% | NCI-H522 lung 23.6% | A549/ATCC NSCLC 39% | 786-0 renal 35.5%
active: COLO 205 colon 3.9%

CCOC(=O)c1c(C)c2c(n1C)CSc1cc(C(=O)c3ccccc3)c(=O)[nH]c1-2
inactive: NCI-H23 lung 81.7% [100 µM] | NCI-H226 lung 98.3% [100 µM] | NCI-H322M lung 90.5% [100 µM] | HOP-62 NSCLC 103% [100 µM] | NCI-H460 lung 79.6% [100 µM] | HOP-92 NSCLC 84.4% [100 µM] | NCI-H522 lung 97.5% [100 µM] | A549/ATCC NSCLC 78.9% [100 µM] | 786-0 renal 106% [100 µM] | COLO 205 colon 117% [100 µM]

CC(C)=NNc1ccccn1
inactive: NCI-H23 lung 68% | NCI-H226 lung 40.9% | NCI-H322M lung 19.4% | HOP-62 NSCLC 32.8% | NCI-H460 lung 30% | HOP-92 NSCLC 40.4% | NCI-H522 lung 25.5% | A549/ATCC NSCLC 35.1% | 786-0 renal 61.7%
active: COLO 205 colon 3.92%

O=C(Cn1c(=O)sc2nc3ccccc3nc21)Nc1ncc(Cc2cccc(Cl)c2Cl)s1
inactive: NCI-H23 lung 97.1% | NCI-H226 lung 86.5% | NCI-H322M lung 97.1% | HOP-62 NSCLC 97.2% | NCI-H460 lung 104% | HOP-92 NSCLC 100% | NCI-H522 lung 82.5% | A549/ATCC NSCLC 99.6% | 786-0 renal 99.8% | COLO 205 colon 95.6%

C=C(C)[C@@H]1CC[C@]2(C(=O)NCC#CCN3CCN(C)CC3)CC[C@]3(C)[C@H](CC[C@@H]4[C@@](C)(CCC#N)[C@H](C(=C)C)CC[C@]43C)[C@@H]12
inactive: NCI-H23 lung 75.7% | NCI-H226 lung 57.6% | NCI-H322M lung 74.9% | HOP-62 NSCLC 65.6% | NCI-H460 lung 26.4% | NCI-H522 lung 68.5% | A549/ATCC NSCLC 49.6% | 786-0 renal 54.5% | COLO 205 colon 57.8%
active: HOP-92 NSCLC 8.35%

CCN(CC)CCOc1ccc(-c2c(-c3ccccc3)c(=O)oc3ccccc23)cc1
inactive: NCI-H23 lung 94.8% | NCI-H226 lung 82.7% | NCI-H322M lung 110% | HOP-62 NSCLC 95.5% | NCI-H460 lung 95.8% | HOP-92 NSCLC 84.3% | NCI-H522 lung 71.6% | A549/ATCC NSCLC 92% | 786-0 renal 85% | COLO 205 colon 81.2%

O=C(Cn1c(-c2ccc([N+](=O)[O-])cc2)nc2ccccc21)NNC(=O)c1cccnc1
inactive: NCI-H23 lung 83.4% | NCI-H226 lung 60.3% | NCI-H322M lung 88.6% | HOP-62 NSCLC 95.2% | NCI-H460 lung 76.2% | HOP-92 NSCLC 38% | NCI-H522 lung 54.7% | A549/ATCC NSCLC 91.1% | 786-0 renal 93% | COLO 205 colon 92.6%

Cc1ccc(Sc2oc(-c3ccc(C)cc3)nc2[P+](c2ccccc2)(c2ccccc2)c2ccccc2)cc1
inactive: NCI-H226 lung 15.7% | NCI-H322M lung 10.3%
active: NCI-H23 lung -17.2% | HOP-62 NSCLC 9.94% | NCI-H460 lung -39.6% | HOP-92 NSCLC -9.3% | NCI-H522 lung -38.5% | A549/ATCC NSCLC 7.74% | 786-0 renal 3.99% | COLO 205 colon -41.5%

CO[C@]12C=C/C(=C(/C(=O)OCc3cccnc3)C(=O)CCCCCCCC[C@@]3(OC)C=C/C(=C(/C(=O)OCc4cccnc4)C(=O)CCCCCCCC1)O3)O2
active: NCI-H23 lung -53.1% | NCI-H226 lung -45.6% | NCI-H460 lung 3.19% | HOP-92 NSCLC 2.61% | NCI-H522 lung -4.14% | 786-0 renal -38.4% | COLO 205 colon -0.264%
inactive: NCI-H322M lung 18.3% | HOP-62 NSCLC 30.9% | A549/ATCC NSCLC 10.7%

CN(C)CC(=O)Nc1ccc2ncnc(Nc3ccc(Oc4cccc(C(F)(F)F)c4)c(Cl)c3)c2c1
active: NCI-H460 lung 8.52%
inactive: NCI-H23 lung 75.9% | NCI-H226 lung 80.7% | NCI-H322M lung 45.3% | HOP-62 NSCLC 76.5% | HOP-92 NSCLC 37.9% | NCI-H522 lung 67.7% | A549/ATCC NSCLC 47.5% | 786-0 renal 59.4% | COLO 205 colon 35.9%

Cc1ccc(/C=C2\CN(C(=O)OC(C)(C)C)C/C(=C\c3ccc(C)cc3)C2=O)cc1
inactive: NCI-H23 lung 56.6% | NCI-H226 lung 84.9% | NCI-H322M lung 98.7% | HOP-62 NSCLC 94.9% | NCI-H460 lung 53% | HOP-92 NSCLC 84.1% | NCI-H522 lung 58.4% | A549/ATCC NSCLC 81.5% | 786-0 renal 56.5% | COLO 205 colon 51.6%

Cc1ccccc1Cn1cnc2ccc(-c3cc(NC(=O)c4ccc(NC5CCN(C)CC5)cc4)n[nH]3)cc21
inactive: NCI-H23 lung 75% | NCI-H226 lung 68% | NCI-H322M lung 83.5% | HOP-62 NSCLC 72.3% | NCI-H460 lung 91.9% | HOP-92 NSCLC 92.4% | NCI-H522 lung 57.2% | A549/ATCC NSCLC 84.5% | 786-0 renal 85% | COLO 205 colon 70.8%

CCOC(=O)c1cc2c(=O)oc3ccccc3c2oc1=O
inactive: NCI-H23 lung 112% | NCI-H226 lung 101% | NCI-H322M lung 100% | HOP-62 NSCLC 120% | NCI-H460 lung 111% | HOP-92 NSCLC 49.4% | NCI-H522 lung 92.1% | A549/ATCC NSCLC 105% | 786-0 renal 111% | COLO 205 colon 129%
